High-throughput results from PubChem.
HIF-2a inh: inhibitors of HIF-2a. inhibition, % at 18.8 µM. 360,000 compounds, 0.72% hits. 786-0 RCC cells HIF-2a reporter, luciferase luminescence, overnight;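 active means inhibition of the luminescence signal of 40% or more relative to plate controls, in a single-dose primary screen at 18.75 µM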
LMP1 NFkB inh: reduces LMP1-driven NF-kappaB luciferase signal; inhibition, % at 12.5 µM; 350,000 compounds, 0.69% hits; LMP1-induced NF-kappaB luciferase reporter cells, luminescence; AID 504558; in the data active means inhibition above about 41%;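 further: 0% = neutral control wells and 100% = reference inhibitor control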
TRPM1 prom inh: MITF TRPM1 promoter inhibition in SK-MEL-5 cells; inhibition, % at 12.5 µM; 330,000 compounds, 0.83% hits; SK-MEL-5 TRPM1 promoter luciferase, 24 h;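 active means mean inhibition across replicates of 60% or more, whatever share of single replicates reaches that level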
Shn3 3UTR inh: Schnurri-3 reporter inhibition in Clone20 osteoblasts; 360,000 compounds, 0.52% hits; Clone20 osteoblast Shn3 3'UTR firefly luciferase, 24 h; inhibition, % at 12.5 µM;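 active means mean inhibition of at least 75% with every replicate also reaching 75%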;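 further: 0% = median of neutral control wells and 100% = pilot-screen positive control compound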
TROY signal inh: inhibitors of TROY-dependent NF-kB signaling | Q293 LMP1-TROYcd NF-kB luciferase reporter, 4 h | inhibition, % at 10 µM | 360,000 compounds, 0.98% hits;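 active means compounds whose plate-normalised and pattern-corrected inhibition of the luciferase reporter signal at the single screening dose is 50% or more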
TWEAK-Fn14 inh: TWEAK-Fn14 signaling inhibition; TWEAK-stimulated Fn14 reporter cells, luciferase luminescence, 8 h; inhibition, % at 10 µM; AID 1159606; 360,000 compounds, 2% hits; in the data active means inhibition above about 50%
* = called active by the depositor; ? = inconclusive; . = no result given. Sampled rows, rich in hits. Any-hit rate of the full collection: about 3.4%.

SMILES | HIF-2a inh | LMP1 NFkB inh | TRPM1 prom inh | Shn3 3UTR inh | TROY signal inh | TWEAK-Fn14 inh
CCC1(OC(=O)CN)C(=O)OCc2c1cc1n(c2=O)Cc2cc3ccccc3nc2-1 (centres undefined) | 33.9 | 80.6* | 80.0* | 2.1 | 68.9* | 81.6*
CCOc1cccc(CNCCc2c(C)[nH]c3ccc(OC(F)(F)F)cc23)c1O | 6.4 | -18.8 | 97.5* | ? | -11.0 | 14.4
N/C(=N/[N+](=O)[O-])N1CCN(C(=O)c2ccc(Cl)cc2)CC1 | 16.7 | 0.6 | 4.6 | 3.0 | 19.5 | -21.2
COc1ccc(CCNCc2cccn2C)cc1 | 5.7 | 69.1* | 2.5 | 7.2 | 5.4 | -16.5
COC(=O)C1=C(c2ccc(F)cc2OCc2ccccc2)C[C@@H]2CC[C@H]1N2C(=O)NC(C)C | 12.9 | 49.4* | -1.5 | 20.2 | -6.8 | 10.4
Cc1cccc(Cn2cc(C=O)c3ccccc32)c1 | 11.3 | 50.9* | 23.2 | 32.7 | 25.7 | 25.2
CC(C)Oc1ccc(C2(C#N)CC[N+](C)(C)CC2)cc1 | 16.7 | 1.2 | -13.0 | 7.1 | 12.0 | 10.7
COc1ccc(SCC2CN(C)CCC2c2ccc(F)cc2)cc1 (centres undefined) | 8.6 | -11.0 | 5.2 | -7.1 | -8.2 | 0.4
CCCCn1c(N)c(C(=O)NCc2cccs2)c2nc3ccccc3nc21 | 12.9 | -8.2 | 6.0 | 9.0 | 67.5* | 34.8
COc1ccc(CN2CCCC(C(=O)c3sccc3C)C2)cc1O (centres undefined) | 6.1 | 14.3 | -3.0 | -29.6 | 6.3 | -13.1
Nc1c(C(=O)NCc2ccco2)c2nc3ccccc3nc2n1Cc1ccc(F)cc1 | 22.4 | -5.4 | 2.1 | -2.3 | 62.5* | 22.4
CCOC(=O)[C@]12Cc3c(cc(OC)c(OC)c3OC)[C@H]1N(C(C)C)C(=O)c1ccccc12 | 20.9 | . | . | . | 12.6 | -14.2
CC1CCN(CC#CCOc2ccc(Cl)cc2)CC1 | -22.0 | 2.6 | -9.3 | -6.7 | -30.0 | -9.8
CCC1(c2cccc(O)c2)CCCCN(C)C1 (centres undefined) | 0.9 | -7.5 | -4.1 | 4.4 | 6.5 | -0.6
c1ccc2c(c1)-c1cccc3cccc-2c13 | -10.2 | 6.2 | -10.5 | -14.0 | -18.2 | -11.5
CC(C)CCn1c(N)c(C(=O)OCC2CCCO2)c2nc3ccccc3nc21 (centres undefined) | 12.3 | -4.5 | 15.6 | -7.9 | 60.3* | 48.7
CC[n+]1c(/C=C/N(C)c2ccccc2)sc2ccc(Cl)cc21 | 0.2 | 20.4 | 67.2* | 92.3* | -2.2 | 27.5
CCOC(=O)CNC(=S)N1CC2C[C@@H](C1)Cn1c2cccc1=O | 11.6 | 6.5 | 1.0 | 7.1 | 14.0 | 2.7
CC(C)(C)C(=O)N1Cc2ccccc2-n2nncc2C1 | 11.8 | -0.5 | -8.8 | 1.2 | -3.4 | -4.4
CCOC(=O)C(O)(c1ccc(NC(=S)NC(=O)c2ccc(Cl)cc2Cl)c(C)c1)C(F)(F)F (centres undefined) | 10.6 | 7.7 | 26.0 | 61.3 | 58.4* | 71.6*
O=C1NC(=S)NC(=O)C1=Cc1cccn1-c1ccc(O)cc1 | 55.7* | 15.6 | 94.1* | 16.3 | 48.8 | 71.4*
COC12C(COC(N)=O)C3=C(C(=O)C(C)=C(N)C3=O)N1CC1C2N1C (centres undefined) | 10.5 | 63.4* | 34.2 | 27.5 | -13.7 | -2.6
Cc1ccc(S(=O)(=O)N[C@@H](CCCCN)C(=O)CCl)cc1 | -20.0 | 1.3 | 1.8 | 0.1 | 4.8 | 9.5
CCOP(=O)(OCC)C(NS(=O)(=O)c1ccccc1)C(Cl)(Cl)Cl (centres undefined) | 10.2 | -3.9 | 0.9 | -3.2 | 16.3 | 17.5
O=C(CN1CCOCC1)c1cccc2ccccc12 | -1.3 | 0.8 | 4.6 | -7.9 | -9.3 | 14.7
SMILES | HIF-2a inh | LMP1 NFkB inh | TRPM1 prom inh | Shn3 3UTR inh | TROY signal inh | TWEAK-Fn14 inh
c1ccc2c(c1)[IH]c1ccccc1-2 | 51.8* | 23.7 | 88.2* | 91.4* | -7.2 | 13.3
N#Cc1ccc(Cn2cc(C=O)c3ccccc32)cc1 | 4.5 | 2.5 | -85.7 | -2.3 | 4.7 | 8.8
CCOP(=O)(OCC)/C(C#N)=C/c1ccoc1 | 2.4 | 3.7 | 11.6 | -18.9 | 6.2 | 1.0
Cc1cc(-c2ccccc2)cc(-c2ccccc2)[n+]1CCc1ccccc1 | -29.5 | 9.5 | 64.8* | 75.9 | 41.8 | 37.6
CN(C)c1ccc(C(=O)N/N=C/C23CC[C@@H](O)CC2(O)CC[C@@H]2[C@@H]3CCC3(C)C(C4=CC(=O)OC4)CCC23O)cc1 (some centres undefined) | 20.8 | -8.9 | 74.8* | . | 26.0 | -21.1
C[N+](C)(C)CC#CCOC(=O)Nc1cccc(Cl)c1 | -3.2 | 81.5* | -0.4 | -2.8 | 0.7 | 5.5
Cc1cccc(C)c1-n1nnnc1C(CCc1ccccc1)N1CCC(n2c(=O)[nH]c3ccccc32)CC1 (centres undefined) | -0.3 | . | . | 16.0 | 81.5* | 107.3*
COC(/C(C)=C/C=C/C(C)=C/c1coc(C)n1)C(C)C1CC(O)C2(C)OC2C=CC(C)C2CC(CC(=O)O2)CC2OC2C(=O)O1 (centres undefined) | 28.9 | -3.4 | 65.0* | 12.1 | 6.1 | 33.9
Cc1cc(N(CCCl)CCCl)ccc1C=NNC(=O)c1cccnc1 | -25.2 | 73.9* | 10.5 | 19.1 | -5.9 | -53.2
CC(C)C/C(=N/O)c1cn(C)c2ccccc12 | -2.2 | -6.8 | 0.4 | 1.1 | 8.7 | 6.0
COc1ccc(CC[n+]2cc(/N=C(\C)[O-])on2)cc1OC | 17.7 | 0.7 | 3.2 | -15.7 | 10.4 | 5.0
O=C1NC(=O)N(Cc2ccco2)C(=O)/C1=C/c1ccc(-c2cccc([N+](=O)[O-])c2)o1 | 65.0* | 11.8 | 10.4 | 31.3 | -4.9 | 12.4
CCn1c(O)c(N=Nc2ccc(S(=O)(=O)N3CCOCC3)cc2)c(=O)n(CC)c1=S | 2.6 | 5.6 | 52.1 | 4.1 | 17.9 | 57.0*
CC12CC[C@H]3[C@@H](CCC4(O)C[C@H](O)CCC34/C=N/NC(=O)c3ccc(O)cc3)C1(O)CCC2C1=CC(=O)OC1 (some centres undefined) | 11.6 | -5.6 | -11.7 | . | 5.6 | -12.1
CCOC(=O)C1C(OC(=O)c2ccccc2)CC2CCC1N2C (centres undefined) | 11.1 | 72.6* | -0.7 | 0.4 | -6.8 | -6.3
CCCCCCn1c(N)c(C(=O)NCCN2CCOCC2)c2nc3ccccc3nc21 | 22.3 | 0.8 | 1.5 | 2.5 | . | 55.8*
